# RN4220 kill: kills Staphylococcus aureus RN4220; S. aureus RN4220 growth, OD600, 16 h; inhibition, % (test concentration not listed); hit rate 0.33% among 330,000; in the data active = inhibition above about 85%
# VHR inh abs: DUSP3 (human) phosphatase inhibition | P51452 | recombinant VHR phosphatase, pNPP absorbance | hit rate 0.52% among 290,000 | inhibition, % at 13.3 µM; in the data active = inhibition above about 50%
# Target sequence (P51452 whole entry, looked up): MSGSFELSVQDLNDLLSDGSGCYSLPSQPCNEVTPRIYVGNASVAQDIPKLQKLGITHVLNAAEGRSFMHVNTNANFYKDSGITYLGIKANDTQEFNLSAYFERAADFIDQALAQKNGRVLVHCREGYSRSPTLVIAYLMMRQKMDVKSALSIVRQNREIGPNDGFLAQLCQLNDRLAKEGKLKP
# BJeLR lethal: BJeLR cell viability loss; hit rate 0.17% among 300,000; BJeLR (HRASV12) viability, CellTiter-Glo ATP luminescence, 48 h; inhibition, % (concentration not given with the values); AID 1554; in the data active = inhibition above about 50%
# SARS 3CLpro inh: SARS-CoV 3CLpro protease inhibition. recombinant SARS-CoV 3CLpro, quenched FRET peptide cleavage. inhibition, % at 6 µM. hit rate 0.14% among 290,000. AID 1706; in the data active = inhibition above about 12%
# PrPC TRFRET: cell surface PrPC inhibition, primary TR-FRET screen; hit rate 0.43% among 370,000; TR-FRET read-out; inhibition, % at 13.8 µM; P04156; in the data active = inhibition above about 24%
# Sa ugtP lethal: growth inhibition of S. aureus ugtP deletion strain. S. aureus RN4220 ugtP deletion, OD600 growth, 16 h. AID 1259309. hit rate 0.54% among 330,000. growth inhibition, % (test concentration not listed); in the data active = growth inhibition above about 68%
# Hits are given with their value; - = inactive; . = no result given. Most compounds without a hit are left out; they make up all but 1.4% or so of the library.
SMILES,RN4220 kill,VHR inh abs,BJeLR lethal,SARS 3CLpro inh,PrPC TRFRET,Sa ugtP lethal
CCOC(=O)C1C2COc3ccccc3C2N2C(=O)c3cc(Cl)ccc3NC(=O)[C@@]12C (some centres undefined),-,.,.,.,.,-
COc1ccc(NC(=O)C(=O)NCC2CCCN2S(=O)(=O)c2ccc(C)cc2)cc1 (centres undefined),-,.,51,.,-,-
COc1cc(C(=O)N2CCCN(C)CC2)cc(OC)c1C,-,57,-,-,-,-
CCCCCCCC(N)C(O)C(=O)N(C)C(CCS(C)=O)C(=O)NC(Cc1ccc(O)cc1)C(=O)NC(Cc1ccc(O)cc1)C(=O)O (centres undefined),-,.,.,.,.,-
CS(=O)(=O)N1CCN(c2ccc([N+](=O)[O-])c(NCc3ccccc3)c2)CC1,-,-,-,-,-,-
O=C1CCCN1c1ccc(S(=O)(=O)NCCOc2ccccc2)cc1,-,-,-,-,-,-
CC1=C(C(=O)OCC(Cl)(Cl)Cl)N2C(=O)C(NC(=O)Cc3ccccc3)C2SC1 (centres undefined),-,-,-,-,-,-
O=C(C1=CC(C2CC2)CC(OCCCCO)O1)N1CCN(Cc2ccc3c(c2)OCO3)CC1 (centres undefined),-,.,.,.,.,-
O=C(Nc1ccccc1-c1nc2ccccc2[nH]1)c1ccc(S(=O)(=O)N2CCCCC2)cc1,-,50,-,-,-,-
O=C(Nc1cccc(Cl)c1)c1cc(N=Nc2ccc([N+](=O)[O-])cc2Cl)ccc1O,94,-,-,-,-,100
Cc1ccccc1C(=O)NC(=S)Nc1ccccc1N1CCCC1,-,-,-,-,-,85.2
O=C1CCC(O)CCN1C(CSc1ccccc1)Cc1ccccc1 (centres undefined),-,.,.,.,.,-
CN1CC=C(/C=C/c2ccc(-c3ccccc3)cc2)CC1,-,-,-,-,.,93
Cn1c(/C=C/c2ccccc2)nc2ccccc2c1=O,-,-,-,-,-,-
O=C1CCc2ccccc2N1,-,-,-,-,-,-
O=C(NC(=S)Nc1ccccc1N1CCOCC1)c1ccc(Br)cc1,-,-,-,-,-,93.6
CN1CC2C(c3ccc(C(F)(F)F)cc3)C3(c4ccccc4)CC2(C3)C1c1ccccc1 (centres undefined),-,.,.,.,.,-
O=C(CSc1ncnc2ccccc12)Nc1cc(S(=O)(=O)N2CCCCC2)ccc1Cl,-,-,-,-,-,-
COc1ccc(C(=O)N2C(=S)NC(=O)/C2=C\c2ccc(C)cc2)cc1,-,-,-,-,-,100.1
O=C(c1ccccc1F)n1c2c(c3ccccc31)CCCC2,-,-,-,-,-,93
C#CCOCCOCCOCCNc1nc(N2CCN(C(=O)CCCCCCCCCCNC(=O)Cn3cc(CC(C)O)nn3)CC2)nc(N2CCN(C(=O)CCCCCCCCCCNC(=O)C(CCCCN)n3cc(CCCC(=O)O)nn3)CC2)n1 (centres undefined),-,.,.,.,.,-
CCC1OC(=O)C(C)C(OC2C[C@@](C)(OC)C(O)C(C)O2)C(C)C(OC2OC(C)CC(N(C)C)C2O)[C@](C)(O)CC(C)C(=NOCOCCOC)C(C)C(O)[C@]1(C)O (some centres undefined),100,.,.,.,.,100
Cc1ccc(S(=O)(=O)N2CCc3ccccc3CC2)cc1,-,.,.,.,-,-
Oc1ccccc1-[n+]1c(-c2ccccc2)cc(-c2ccccc2)cc1-c1ccccc1,.,.,-,.,-,.
O=C(COC(=O)c1cccnc1)Nc1ccccc1,-,57,-,-,-,-
SMILES,RN4220 kill,VHR inh abs,BJeLR lethal,SARS 3CLpro inh,PrPC TRFRET,Sa ugtP lethal
COc1ccccc1NC(=O)c1cc2cc(Br)ccc2cc1O,99.5,-,-,-,-,100.0
NC(c1csc(Nc2ccc(C(=O)NCCO)cc2)n1)C1CCCCC1 (centres undefined),.,.,.,.,-,.
Cc1ccc(/C=C2/C(=O)ON=C2c2ccccc2)o1,-,-,51,-,-,-
Cc1[nH]n(-c2ccccc2)c(=O)c1C=NNc1nncc(-c2ccccc2)n1,96.3,.,.,.,.,98.2
c1ccc(C[n+]2c(-c3ccccc3)csc2Nc2ccccc2)cc1,-,-,-,-,-,85.2
Cc1cc(N2C(=O)C(O)=C(C(=O)c3cc4ccccc4o3)C2c2cccc(Br)c2)no1 (centres undefined),100,-,-,-,-,100
COc1ccc2cc(/C=C3\SC(=S)NC3=O)c(N3CCOCC3)nc2c1,89,-,-,-,-,90
COc1ccc(C2CC(c3ccccc3)=NN2C(=O)CCC(=O)O)cc1 (centres undefined),.,-,-,-,-,.
CC(NC(=O)c1ccccc1Cl)C(=O)OCC(=O)N1CC2(C)CC1CC(C)(C)C2 (centres undefined),-,.,.,.,.,-
C=C1C(=O)C2=CC1CCC(=O)C1(C)CCC(OC(C)=O)C(C)(C)C1CC2O (centres undefined),.,.,.,.,-,.
CCCn1c(=O)c(C(=O)Nc2cccc(C)c2)c(O)c2ccccc21,-,-,-,-,-,84
O=C(Nc1ccccc1C(=O)Nc1nnc(C(F)(F)F)s1)c1ccccc1Cl,88,-,-,-,-,90
CCCc1nnc(NC(=O)CSc2nc3ccccc3[nH]2)s1,-,-,-,-,-,-
Cc1ccc(CNC(=O)CSc2nc3ccsc3c(=O)n2NC(=O)c2ccccc2)cc1,-,-,-,-,-,-
COc1ccc(C2=NOC(CNC(N)=S)C2)cc1 (centres undefined),-,-,-,-,-,83
COc1cc(C=NNC(=O)c2cc(-c3cccn3C)n[nH]2)cc(OC)c1OC,-,.,.,.,.,90
O=C(Nc1ccc([N+](=O)[O-])cc1Cl)c1cc(Cl)ccc1O,101,.,.,.,-,100
CC(C)C1COC(NC2=NC(C(C)C)CO2)=N1 (centres undefined),-,.,.,.,.,-
CCCCC1CCC(c2ccc(C(N)=O)cc2)CC1 (centres undefined),-,-,-,-,-,-
CCC1CCCCN1CCCNC(=O)c1ccc(N2CCCC2=O)cc1 (centres undefined),-,56,-,-,-,-
CC(CN1C(=O)C(=O)NCC1C)NC(=O)CC12CC3CC(CC(C3)C1)C2 (centres undefined),-,.,.,.,.,-
CCc1cc(=S)n2c([nH]c3ccccc32)c1C#N,-,-,-,-,.,-
CCCCN(CC)S(=O)(=O)c1ccc(C(=O)Nc2nnc(-c3cccs3)o2)cc1,93,-,-,-,.,95

# High-throughput results: PubChem, several laboratories
